Compounds with a hit are over-represented: about 11% of the library has one in this group of screens.
Luciferase inh – Firefly luciferase inhibition profiling of diverse chemical library using quantitative high-throughput screening | purified P. pyralis luciferase, luminescence, biochemical | Potency, µM (top dose mostly 115 µM), hits mostly inhibitors | Luciferin 4-monooxygenase (Photinus pyralis), P08659 | hit rate 2.5% among 76,000; further: on the % scale 0 is the no-effect control and ±100 the full control effect; nearly all actives have a fitted effect of over 65% in size
Target sequence (P08659 whole entry, looked up): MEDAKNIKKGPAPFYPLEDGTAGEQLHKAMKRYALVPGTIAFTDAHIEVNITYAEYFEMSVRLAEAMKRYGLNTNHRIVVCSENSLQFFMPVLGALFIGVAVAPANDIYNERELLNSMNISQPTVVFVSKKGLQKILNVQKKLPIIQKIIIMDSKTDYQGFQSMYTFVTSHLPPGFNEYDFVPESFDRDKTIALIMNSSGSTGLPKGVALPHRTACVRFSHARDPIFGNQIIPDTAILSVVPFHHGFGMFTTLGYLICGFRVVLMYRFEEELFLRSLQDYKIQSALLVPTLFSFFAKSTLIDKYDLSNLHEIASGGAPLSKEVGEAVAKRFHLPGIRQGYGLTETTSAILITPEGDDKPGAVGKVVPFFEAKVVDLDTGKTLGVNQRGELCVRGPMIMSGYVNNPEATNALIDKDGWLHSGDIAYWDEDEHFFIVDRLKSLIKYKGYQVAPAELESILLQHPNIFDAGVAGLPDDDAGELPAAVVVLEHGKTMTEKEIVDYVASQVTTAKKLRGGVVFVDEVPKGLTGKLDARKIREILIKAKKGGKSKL
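Cell-free enzyme assay, 10nM P. pyralis luciferase, luciferin and ATP each at 10uM. Inhibition profiled over a 6-point titration, read as luminescence.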
NIH3T3 tox – Cytotoxic Profiling in NIH 3T3 Cell Line of Diverse Libraries Using Quantitative High-Throughput Screening; AID 1345082, 2018; hit rate 4.3% among 94,000; NIH 3T3 viability, CellTiter-Glo ATP luminescence, 48-72 h; Potency, µM (series often up to 96.7 µM), inactives show top-dose activity change, negative = cytotoxicity, actives largely listed as inhibitors; further: on the % scale 0 is the no-effect control and ±100 the full control effect; nearly all actives have a fitted effect of over 55% in size
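Cytotoxicity is measured as loss of cellular ATP: NIH 3T3 cells (400/well) are exposed to compound for 48 or 72 hr at 37 °C, then CellTiter-Glo luminescence is imaged after 10 min at room temperature.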
hNpr1 antagonist – Natriuretic polypeptide receptor (hNpr1) antagonism - Primary qHTS; HEK293 hNpr1 GloSensor cGMP, ANP-stimulated luminescence; Potency, µM (highest dose often 46.3 µM), inactives show at the highest dose activity change, negative = inhibition, usual class: inhibitors; hit rate 1.6% among 76,000; AID 1347048, 2019; calls by dose curve; further: on the % scale 0 is the no-effect control and ±100 the full control effect; nearly all actives have a fitted effect of over 60% in size
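Compound pre-incubated 30 min at room temperature on GloSensor-loaded HEK293 cells stably carrying hNpr1 and the pGS-40F cGMP biosensor. Stimulation uses hNppA at 0.1 nM final; luminescence is taken at baseline and 20 min post-agonist.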
HEK cytotox – Cytotoxic Profiling in HEK 293 Cell Line of Diverse Libraries Using Quantitative High-Throughput Screening | HEK 293 viability, ATP luminescence (CellTiter-Glo), 48-72 h | Potency, µM (top dose mostly 115 µM), for the others: at the highest dose activity change, negative = cytotoxicity, hits mostly inhibitors | hit rate 6.6% among 94,000 | AID 1345083, 2018; further: on the % scale 0 is the no-effect control and ±100 the full control effect; nearly all actives have a fitted effect of over 60% in size
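HEK 293 cells at 250 cells/well were exposed to compounds by pintool transfer for 48 or 72 hr at 37 degree Celsius, 5% CO2. Viability was read as ATP-coupled luminescence with CellTiter-Glo after 10 min at room temperature.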
NPR1 antag cnf – Natriuretic polypeptide receptor (hNpr1) antagonism - Confirmation | shares compounds with hNpr1 antagonist | HEK293 hNpr1 cGMP GloSensor luminescence, ANP-stimulated | Potency, µM (titrated, usually from 57.6 µM), for the others: at the top dose activity change, negative = inhibition, hits mostly inhibitors | hit rate 76% among 1,400 | AID 1347044, 2019; calls by dose curve; further: nearly all actives have a fitted effect of over 70% in size
Npr2 selectivity – Natriuretic polypeptide receptor (hNpr2) antagonism - Subtype selectivity assay. AID 1347046, 2019. hit rate 67% among 1,400. Potency, µM (top dose mostly 57.6 µM), inactives show at the highest dose activity change, negative = inhibition, hits mostly inhibitors. HEK293 hNpr2 GloSensor cGMP luminescence, CNP-stimulated. shares compounds with hNpr1 antagonist; calls by dose curve; further: nearly all actives have a fitted effect of over 70% in size
FLuc counter – Natriuretic polypeptide receptor (hNpr1) antagonism - Confirmation firefly luciferase (FLuc) inhibition counterscreen; shares compounds with hNpr1 antagonist; purified FLuc enzyme, luminescence, Km substrate; Potency, µM (top dose mostly 57.6 µM), for inactives: at the highest dose activity change, negative = inhibition, actives largely listed as inhibitors; hit rate 0.7% among 1,400; further: 0% is about no effect
GloSensor cGMP – Natriuretic polypeptide receptor (hNpr1) antagonism - Counterscreen GloSensor control cell line; HEK293 GloSensor cGMP, SNP-stimulated, luminescence; hit rate 69% among 1,400; Potency, µM (top dose mostly 57.6 µM), for the others: at the highest dose activity change, negative = inhibition, usual class: inhibitors; shares compounds with hNpr1 antagonist; calls by dose curve; further: on the % scale 0 is the no-effect control and ±100 the full control effect; nearly all actives have a fitted effect of over 70% in size
* marks the source's active call; other numbers are inactive results; i = inactive; ? = inconclusive; . = no result shown; [ ] = dose if it differs, or a comment. Unless noted, the call rests on the fitted dose curve; in most records, active means well fitted curve in the direction sought with a large enough effect; inconclusive means small, poorly fitted or top-dose-only effect, or another doubt; inactive means no such curve, though single readings can be large; an effect the other way counts as inactive or inconclusive. Potency means the concentration at half of the fitted maximal effect.

SMILES	Luciferase inh	NIH3T3 tox	hNpr1 antagonist	HEK cytotox	NPR1 antag cnf	Npr2 selectivity	FLuc counter	GloSensor cGMP
Cn1ncc2c(C(=O)Nc3ccccc3F)cc(-c3cccc(F)c3)nc21	.	4%	.	4%	.	.	.	.
COCC(=O)NC1CCN(Cc2cccc(-c3ccccc3OC)c2)CC1	.	-21%	.	i	.	.	.	.
CCNC(=O)N1CCc2nc(-c3ccccc3)[nH]c2C1	.	-22%	.	-10%	.	.	.	.
CC(NC(=O)c1ccc2nnc(Cc3ccco3)n2c1)c1ccc(F)cc1 (stereo not drawn)	.	-10%	.	i	.	.	.	.
CCOC(=O)C1=C(C)N=C2SC=C(CC(=O)N3CCC(C)CC3)N2C1c1cccc(OC)c1 (stereo not drawn)	i	?	-17%	?	.	.	.	.
Cc1nn(C)c(C)c1CCCN(C)C(=O)c1ccc2c(c1)C(O)CCCCCN2C (stereo not drawn)	i	?	11µM*	35µM*	12µM*	14µM*	1%	9.7µM*
CN(C/C=C/c1ccccc1)c1cc(C2CC(O)C2)nc(N)n1 (stereo not drawn)	i	-74%	13µM*	?	22µM*	17µM*	1%	24µM*
COc1cc(N2CCC(CO)(Cc3ccccc3C(F)(F)F)CC2)ncn1	i	?	11µM*	?	19µM*	19µM*	-2%	15µM*
COc1ccc(C(=O)N2CCC(n3cc(-c4nc(-c5ccccc5)no4)nn3)CC2)cc1	i	?	?	?	22µM*	24µM*	-16%	22µM*
COc1ccc(C(=O)N2CCCC(C(=O)N3CCCC(c4nc5ncccc5[nH]4)C3)C2)cc1 (stereo not drawn)	.	?	.	-33%	.	.	.	.
COc1ccc(OC)c(S(=O)(=O)N2CC(CNC(=O)C3CC3)C3(CCCCC3)C2)c1 (stereo not drawn)	.	-34%	.	?	.	.	.	.
COc1ccc(-c2cc(C[C@H]3CNCC[C@H]3CC(=O)NCc3ccc(OC)c(OC)c3)no2)cc1	i	?	1%	-29%	.	.	.	.
Cc1nc(N2CCC(NC(=O)c3ccc4ccccc4n3)CC2)cc(C(F)(F)F)n1	i	?	10µM*	45µM*	14µM*	14µM*	1%	12µM*
COCCOCc1nc(C2CCN(C(=O)CCc3ccccc3)C2)no1 (stereo not drawn)	.	2%	.	0%	.	.	.	.
CC1=NS(=O)(=O)N(C)C=C1C(=O)OCc1nc(-c2ccc(Br)cc2)no1	i	?	10µM*	?	11µM*	14µM*	-12%	11µM*
COc1ccc(-c2noc(CC3CCN(C(=O)c4ccc(C)nc4)CC3)n2)cc1	i	?	7.1µM*	?	5.4µM*	6.9µM*	-1%	5.4µM*
CC(C)(O)CCc1cccc(C(=O)NCCCc2ccccn2)c1	?	-1%	1%	i	.	.	.	.
O=C(CCC1CCCC1)N1CCC(Cc2nc(C3CCOCC3)no2)CC1	i	?	10µM*	?	12µM*	17µM*	5%	12µM*
CCOc1ccc(CC(=O)N2CCC(Cc3nc(-c4ccc(OC)cc4)no3)CC2)cc1OCC	i	?	16µM*	?	27µM*	22µM*	0%	24µM*
N#Cc1cccc(CN[C@H]2CO[C@H]3[C@@H]2OC[C@H]3OC(=O)Nc2ccc(Oc3ccccc3)cc2)c1	i	?	18µM*	?	22µM*	22µM*	-9%	19µM*
O=[S+]([O-])(Nc1ccccc1)c1ccc2c(c1)OCCN(Cc1cccnc1)C2	i	?	22µM*	?	40µM*	?	6%[86.2 µM]	40µM*
CC(C)N1CCN(C(=O)c2cc3n(n2)CC(c2ccc(Br)cc2)OC3)CC1 (stereo not drawn)	i	?	?	?	?	?	0%	?
O=C(NC1CCN(c2ccnc3ccnn23)CC1)c1cncc(Br)c1	.	-33%	.	?	.	.	.	.
Cc1cnc(CC2CCCN(S(=O)(=O)c3cccs3)C2)n1C(C)C (stereo not drawn)	.	-15%	.	?	.	.	.	.
CN(C)S(=O)(=O)N1CC(N2CC(C(=O)N3CCCC3)CC2=O)C1 (stereo not drawn)	.	-7%	.	-1%	.	.	.	.
SMILES	Luciferase inh	NIH3T3 tox	hNpr1 antagonist	HEK cytotox	NPR1 antag cnf	Npr2 selectivity	FLuc counter	GloSensor cGMP
CC(C)COC(=O)N1C[C@H](C(N)=O)[C@H]2c3ccccc3N(C)C(=O)[C@]21C	.	?	.	-20%	.	.	.	.
O=C(Cc1ccc(F)cc1)N1CCN(C(=O)c2nnn3c2COC(c2ccc(Cl)cc2)C3)CC1 (stereo not drawn)	i	-25%	13µM*	?	24µM*	?	-1%	22µM*
CCOc1ccc(CC(=O)N2CCC(Cc3nc(-c4ccc(OC)cc4)no3)CC2)cc1	i	?	4.5µM*	?	2.7µM*	3.9µM*	-1%	3.4µM*
Cc1ccccc1N1Cc2c(NCCc3ccc(Cl)cc3)ncnc2N(C)CC1=O	i	?	-4%	?	.	.	.	.
COc1ccc(C2Cn3nnc(-c4nc(C5CC5)no4)c3CO2)cc1 (stereo not drawn)	i	-34%	?	-11%	?	-22%	2%	-17%
O=C(C1CCCN1C(=O)c1ccc(C(F)(F)F)cc1)N1CCC(c2nc3ccncc3[nH]2)C1 (stereo not drawn)	.	i	.	-3%	.	.	.	.
COc1ccc(-c2cc(C[C@@H]3CC[C@H](O)[C@@H](CNCc4ccccc4OC)O3)no2)cc1	?	56µM*	28µM*	32µM*	31µM*	35µM*	?	?
COCCC1(NC(=O)NCc2ccc(C)cc2)CCN(S(C)(=O)=O)CC1	.	-11%	.	-3%	.	.	.	.
